From PubChem
A selection: hits, their analogues and other compounds. The true share with any hit is near 7.9%.
SW480 rereplic: A quantitative high throughput screen for small molecules that induce DNA re-replication in SW480 colon adenocarcinoma cells. SW480 DNA re-replication, Hoechst DNA content imaging, 48 h. Potency, µM (highest dose often 46.1 µM), actives largely listed as activators. actives 1.8% (n = 340,000); also: nearly all actives have a fitted effect of over 55% in size
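Image-based DNA-content assay: after two days of treatment, nuclei were labelled with the DNA dye Hoechst and imaged, and hits were compounds raising the count of nuclei showing high fluorescence intensity.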
MCF10A rerep: A quantitative high throughput screen for small molecules that induce DNA re-replication in MCF 10a normal breast cells | MCF 10A DNA re-replication, Hoechst nuclear intensity, 48 h | Potency, µM (series often up to 46.1 µM), most hits filed as activators | actives 2.9% (n = 350,000); also: nearly all actives have a fitted effect of over 50% in size
HT1080 IDH1KD tx: qHTS for induction of synthetic lethality in tumor cells producing 2HG: qHTS for the HT-1080-IDH1KD cell line. HT-1080 IDH1 knockdown viability, ATP luminescence, 48 h. Potency, µM (doses to about 46.1 µM), actives largely listed as cytotoxic. actives 2% (n = 360,000). AID 686971, 2013
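Luminescent ATP read-out (CellTiter-Glo, 10 min at room temperature) after 48 h compound exposure at 37 °C gave viability of IDH1-knockdown HT-1080 cells. Activity was normalised to DMSO and cell-free wells, then fitted as concentration-response curves.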
KB-V1 MDR tox: qHTS assay for MDR1-selective chemotherapeutics: Primary screen using the drug-selected MDR subline cells KB-V1. Potency, µM (series often up to 46.1 µM), actives largely listed as cytotoxic. actives 3.4% (n = 400,000). AID 1347076, 2019. KB-V1 MDR cells viability, CellTiter-Glo, 72 h; also: nearly all actives have a fitted effect of over 60% in size
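Cells of the MDR subline KB-V1 are plated, dosed with compound at multiple concentrations, and incubated 72 h at 37 degrees C; CellTiter-Glo is then added and luminescence read after 10 min.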
HT1080NT lethal: qHTS for induction of synthetic lethality in tumor cells producing 2HG: qHTS for the HT-1080-NT fibrosarcoma cell line; Potency, µM (top dose mostly 46.1 µM), actives largely listed as cytotoxic; HT-1080-NT fibrosarcoma viability, CellTiter-Glo ATP luminescence, 48 h; actives 1.6% (n = 360,000);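 also: NT is the 2HG producing partner of a matched IDH1 knockdown line; nearly all actives have a fitted effect of over 55% in size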
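Read-out is CellTiter-Glo luminescence after 10 minutes at room temperature, following 48 hours' compound treatment of HT-1080-NT cells (750 cells/well, RPMI, 5% FBS, 37 degrees C).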
KB-3-1 tox: qHTS assay for MDR1-selective chemotherapeutics: Primary screen using the parental adenocarcinoma cell KB-3-1; KB-3-1 viability, CellTiter-Glo ATP luminescence, 72 h; Potency, µM (top dose mostly 46.1 µM), hits mostly cytotoxic; actives 1.4% (n = 400,000); also: nearly all actives have a fitted effect of over 60% in size
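Cytotoxicity measured as CellTiter-Glo luminescence after 72 h at 37 C. Compound titrations were pinned onto drug-naive KB-3-1 parental adenocarcinoma cells grown in DMEM with 10% FBS, and normalized data fitted to concentration-response curves.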
Each line names hits and unclear results; the compound was inactive in the other large screens. Calls follow the shape of the dose curve; as a rule, active = well fitted curve in the direction sought with a large enough effect; inconclusive = small, poorly fitted or top-dose-only effect, or another doubt; inactive = no such curve, though single readings can be large; an effect the other way counts as inactive or inconclusive.

COc1ccc2sc(-c3ccc(SC)cc3)c(C#CC(C)(C)O)c2c1	MCF10A rerep inconclusive, HT1080 IDH1KD tx inconclusive, HT1080NT lethal inconclusive, KB-3-1 tox inconclusive
CNS(=O)(=O)c1cn(CC(=O)Nc2ccc(C)cc2C)cc1S(=O)(=O)NC	none (no result: SW480 rereplic, MCF10A rerep, HT1080 IDH1KD tx, HT1080NT lethal)
Cc1ccccc1C(=O)N1CCN(c2ccc(NC(=O)CSc3ccc(Cl)cc3)cc2)CC1	MCF10A rerep inconclusive, HT1080 IDH1KD tx inconclusive, KB-V1 MDR tox inconclusive, KB-3-1 tox 18.4µM
Cn1c(=O)n(CCc2ccccc2)c(=O)c2c1nc1n2CCCN1CCc1ccccc1	SW480 rereplic inconclusive, MCF10A rerep 21µM, HT1080 IDH1KD tx 29µM, KB-V1 MDR tox 23µM, HT1080NT lethal 23µM
CC1CCCCN1C(=O)c1ccc(COc2ccc([N+](=O)[O-])cc2)o1 (stereo not given)	MCF10A rerep inconclusive, KB-V1 MDR tox 18µM
CCOc1ccc2nc(NCCCNS(=O)(=O)c3ccccc3)c(C#N)cc2c1	SW480 rereplic 7.31µM, MCF10A rerep 2.91µM, KB-V1 MDR tox inconclusive, KB-3-1 tox inconclusive
COc1ccc(C2=C(C)C(=O)N(Cc3ccc(C(=O)Nc4cccc(F)c4)cc3)S2(=O)=O)cc1	none (no result: SW480 rereplic, MCF10A rerep, HT1080 IDH1KD tx, HT1080NT lethal)
CCN(CC)S(=O)(=O)c1ccc(N/N=C/c2cc(OC)ccc2O)nc1	SW480 rereplic inconclusive, MCF10A rerep inconclusive, HT1080 IDH1KD tx 4.61µM, KB-V1 MDR tox inconclusive, HT1080NT lethal 8.2µM, KB-3-1 tox inconclusive
CCNC(=S)NNC(=O)c1csc2c1CCCC2	HT1080 IDH1KD tx inconclusive, KB-V1 MDR tox 26µM
N#C/C(=C\Nc1ccccc1O)c1nc2ccccc2o1	MCF10A rerep inconclusive, HT1080 IDH1KD tx inconclusive, KB-V1 MDR tox 21µM, HT1080NT lethal inconclusive
CCc1ccc(Nc2cc(C)nc3ncnn23)cc1	KB-V1 MDR tox inconclusive, KB-3-1 tox inconclusive
Cc1nn(CCC(=O)NNC(=S)Nc2ccc(F)cc2)c(C)c1Br	none
CC(C)(C)c1ccc(S(=O)(=O)/N=C2\C=C(NS(=O)(=O)c3ccccc3)C(=O)c3ccccc32)cc1	SW480 rereplic inconclusive, HT1080 IDH1KD tx 16µM, HT1080NT lethal 23µM
Cc1nn(C)cc1CN1CCCC(C(=O)c2ccc(-c3ccccc3)c(F)c2)C1 (stereo not given)	MCF10A rerep inconclusive, HT1080 IDH1KD tx inconclusive, KB-V1 MDR tox inconclusive, HT1080NT lethal inconclusive
CCOC(=O)c1c(NC(=O)CCS(=O)(=O)c2ccccc2)sc2c1CC(C)(C)NC2(C)C	SW480 rereplic inconclusive, MCF10A rerep 18.4µM, KB-V1 MDR tox inconclusive
CCOc1ccc(NC(=O)CSc2nc(-c3cccs3)cc(C(F)(F)F)n2)c([N+](=O)[O-])c1	MCF10A rerep 12µM
CC1(C)Cc2ccccc2C2=NNC(=O)C2=N1	SW480 rereplic 8.2µM, MCF10A rerep inconclusive, HT1080 IDH1KD tx 7.3µM, KB-V1 MDR tox inconclusive, HT1080NT lethal 23µM, KB-3-1 tox inconclusive
COc1ccc(OC)c(NC(=O)c2nnn(Cc3ccccc3C)c2N)c1	MCF10A rerep inconclusive, KB-3-1 tox 9.2µM (no result: HT1080 IDH1KD tx, HT1080NT lethal)
O=CN1CCN(S(=O)(=O)c2ccc(Cl)c(C(=O)O)c2)CC1	none
CCCN(CC(=O)Nc1ccc(F)c(F)c1F)C(=O)C1CC(=O)N(Cc2ccccc2)C1 (stereo not given)	none
N#Cc1cc2c(=O)n3ccccc3nc2n(CCCn2ccnc2)c1=N	SW480 rereplic 14.6µM, MCF10A rerep 9.2µM
CN(C)c1ccc(C(C(=O)NCC2CCCO2)N(C(=O)c2snc(C(N)=O)c2N)c2ccccc2)cc1 (stereo not given)	MCF10A rerep inconclusive
Cc1noc(C)c1COc1ccccc1C(=O)N1CCN(S(=O)(=O)c2ccccc2F)CC1	KB-V1 MDR tox inconclusive
CSc1cccc(NC(=O)COC(=O)C2(c3ccccc3)CC2)c1	SW480 rereplic inconclusive, KB-V1 MDR tox 18.4µM
O=C1NC(Cc2ccccc2)c2nc3cc(F)ccc3c(=O)n2-c2cc3ccccc3cc21 (stereo not given)	HT1080 IDH1KD tx 16µM, KB-V1 MDR tox inconclusive, HT1080NT lethal inconclusive, KB-3-1 tox inconclusive (no result: SW480 rereplic, MCF10A rerep)
Cc1cccc(CS(=O)(=O)Cc2ccc(C(=O)NCc3cccnc3)o2)c1	none
Cc1ccc(S(=O)(=O)N(C)c2cc(S(N)(=O)=O)c(C)cc2C)cc1	none
CCOC(=O)c1c2c(n(-c3ccc(OC)cc3)c1C)C(=O)C(=O)c1ccccc1-2	SW480 rereplic 5.8µM, MCF10A rerep 3.3µM, HT1080 IDH1KD tx 8.2µM, KB-V1 MDR tox inconclusive, HT1080NT lethal 15µM, KB-3-1 tox inconclusive
COc1cccc(NC(=O)c2ccc(CN3CCN(c4ccccc4)CC3)cc2)c1	MCF10A rerep inconclusive, HT1080 IDH1KD tx inconclusive, KB-V1 MDR tox inconclusive, KB-3-1 tox 8.9µM
CCOC(=O)N1CCN(C(=O)C2CCN(S(=O)(=O)c3cc(Cl)ccc3Cl)CC2)CC1	KB-V1 MDR tox inconclusive
COCCN(Cc1cc2ccc(C)c(C)c2nc1Cl)C(=O)N1CCOCC1	none
CCN(CC)S(=O)(=O)c1cccc(NC(=O)c2cc(-c3cccs3)nn2-c2ccccc2)c1	SW480 rereplic 8.2µM, KB-V1 MDR tox 3.7µM
CSc1ccc(/C=N/N2CCN(Cc3ccc(C)cc3C)CC2)cc1	none
CCC(CC)c1nc(C#N)c(NCc2ccccc2)o1	SW480 rereplic inconclusive, MCF10A rerep inconclusive, HT1080 IDH1KD tx inconclusive, KB-V1 MDR tox inconclusive, HT1080NT lethal inconclusive, KB-3-1 tox 14.6µM
CC(C)c1ccc(NC(=O)c2ccc(NS(C)(=O)=O)cc2)cc1	MCF10A rerep 9.2µM, HT1080NT lethal inconclusive
CNC(=O)C[C@H]1C(=O)N(c2ccccc2)C[C@@H]1Cc1ccccc1	none (no result: SW480 rereplic, MCF10A rerep)
Cc1cc(NC(=O)CSc2nc(-c3ccco3)cc(C(F)(F)F)n2)n(-c2ccccc2)n1	SW480 rereplic inconclusive, MCF10A rerep 10.3µM, HT1080 IDH1KD tx inconclusive, KB-V1 MDR tox 4.11µM, HT1080NT lethal inconclusive, KB-3-1 tox 5.8µM
O=C(c1ccc(Cl)cc1)c1cc([N+](=O)[O-])ccc1N1CCOCC1	SW480 rereplic 0.65µM, MCF10A rerep inconclusive, HT1080 IDH1KD tx 1.2µM, KB-V1 MDR tox 1.8µM, HT1080NT lethal 1.5µM, KB-3-1 tox inconclusive
COc1cc(/C=N/NS(=O)(=O)c2ccc(C)cc2)ccc1OCc1ccc(C(=O)O)cc1	none
Oc1ccccc1/C=N/Nc1nc2ccccc2o1	SW480 rereplic inconclusive, HT1080 IDH1KD tx inconclusive, KB-V1 MDR tox inconclusive, HT1080NT lethal inconclusive, KB-3-1 tox inconclusive
O=C(NCc1ccco1)c1cc(C(=O)C2CCCCC2)c[nH]1	KB-V1 MDR tox 10.3µM
Cc1nc2cc(OCc3cc(C(=O)NC(C)c4cnn(C)c4)no3)ccc2s1 (stereo not given)	KB-V1 MDR tox 10.3µM
O=C(C1CC1)N1CCc2cc(Br)cc(S(=O)(=O)NCCCN3CCCC3)c21	none
Cc1ccc(NC(=S)N(CCCN2CCCC2)Cc2cccn2Cc2ccc(Cl)cc2)cc1Cl	SW480 rereplic inconclusive, MCF10A rerep inconclusive, HT1080NT lethal inconclusive
O=C(c1ccc2nc[nH]c2c1)N1CCN(c2cccc(C(F)(F)F)c2)CC1	SW480 rereplic inconclusive
Cc1c(C(=O)Nc2ccccc2-c2ccccc2)cccc1[N+](=O)[O-]	KB-V1 MDR tox 15µM
